For some of these results: Measured potencies and affinities stand elsewhere.

What all share (parameters): scale not given: direction of the effect not stated beside the values
In assay [1] the target is Protein translocase subunit SecA (Escherichia coli (strain K12)) (UniProt P10408). Kind of assay: Assay to Identify E. coli SecA ATPase Inhibitors. To be noted: 30 µM. It counts as functional.
For assay [2], the target named is T1, Ubiquitin-activating enzyme e1, putative (Leishmania donovani (strain BPK282A1)) (UniProt E9BSI1).
T1 sequence (whole entry): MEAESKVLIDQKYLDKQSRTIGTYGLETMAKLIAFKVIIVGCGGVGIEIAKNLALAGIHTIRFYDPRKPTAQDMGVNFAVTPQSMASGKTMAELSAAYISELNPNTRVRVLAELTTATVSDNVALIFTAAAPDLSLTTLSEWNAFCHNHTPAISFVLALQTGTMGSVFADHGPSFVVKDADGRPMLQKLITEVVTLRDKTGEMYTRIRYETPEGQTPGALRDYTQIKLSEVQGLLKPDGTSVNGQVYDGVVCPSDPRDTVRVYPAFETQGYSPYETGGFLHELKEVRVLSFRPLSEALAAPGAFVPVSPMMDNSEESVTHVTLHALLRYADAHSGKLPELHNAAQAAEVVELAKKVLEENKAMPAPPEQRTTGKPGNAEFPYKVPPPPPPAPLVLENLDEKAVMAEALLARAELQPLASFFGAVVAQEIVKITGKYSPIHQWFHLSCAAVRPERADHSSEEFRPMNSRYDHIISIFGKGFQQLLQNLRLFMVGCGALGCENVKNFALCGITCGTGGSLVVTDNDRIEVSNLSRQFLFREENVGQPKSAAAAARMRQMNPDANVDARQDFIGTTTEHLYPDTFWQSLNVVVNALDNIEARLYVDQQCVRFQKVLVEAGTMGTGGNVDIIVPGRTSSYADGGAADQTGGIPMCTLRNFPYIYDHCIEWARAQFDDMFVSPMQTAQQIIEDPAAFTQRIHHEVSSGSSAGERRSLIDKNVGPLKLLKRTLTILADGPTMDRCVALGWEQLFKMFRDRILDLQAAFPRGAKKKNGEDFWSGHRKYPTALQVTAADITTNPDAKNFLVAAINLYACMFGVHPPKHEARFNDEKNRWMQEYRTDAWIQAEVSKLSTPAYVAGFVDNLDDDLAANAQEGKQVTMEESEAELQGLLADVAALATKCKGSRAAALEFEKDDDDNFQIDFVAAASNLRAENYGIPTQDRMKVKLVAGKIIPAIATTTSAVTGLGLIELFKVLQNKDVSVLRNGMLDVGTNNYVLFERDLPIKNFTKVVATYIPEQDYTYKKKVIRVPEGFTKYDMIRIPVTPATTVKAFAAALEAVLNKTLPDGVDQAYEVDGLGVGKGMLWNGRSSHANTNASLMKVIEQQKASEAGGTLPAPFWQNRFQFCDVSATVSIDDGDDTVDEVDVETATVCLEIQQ
Briefly: Leishmania donovani Ubiquitin Activating Enzyme (LdE1). To be noted: 30 µM. The class given is functional.

The target in assay [3] is AMP-activated protein kinase, AMPK (Homo sapiens) (UniProt P54646+O43741+P54619+Q9UGJ0+Q9Y478+Q13131+Q9UGI9). Briefly: AMP-dependent Kinase enzyme assay. An in vitro enzyme assay that detects ADP turnover that is directly proportional to AMPK activity. This uses naive AMPK that is activated during the assay with MK-8722. It counts as functional. To be noted: 30 µM.
Assay [4] concerns the target Sialic acid-binding Ig-like lectin 9 (Homo sapiens) (UniProt Q9Y336). Kind of assay: Hs-Siglec9 ALPHAscreen SOP 20170721. To be noted: 10 µM. For orientation: Bead proximity is the source of the signal in Alpha formats.
Assay [5] has as its system Trypanosoma cruzi. Briefly: Trypanosoma cruzi phosphomannomutase and mannose-1-phosphate guanylyltransferase assay. It counts as functional. To be noted: 10 µM.
The target in assay [6] is T2, Arginase-2, mitochondrial (Homo sapiens) (UniProt P78540).
T2 sequence (whole entry): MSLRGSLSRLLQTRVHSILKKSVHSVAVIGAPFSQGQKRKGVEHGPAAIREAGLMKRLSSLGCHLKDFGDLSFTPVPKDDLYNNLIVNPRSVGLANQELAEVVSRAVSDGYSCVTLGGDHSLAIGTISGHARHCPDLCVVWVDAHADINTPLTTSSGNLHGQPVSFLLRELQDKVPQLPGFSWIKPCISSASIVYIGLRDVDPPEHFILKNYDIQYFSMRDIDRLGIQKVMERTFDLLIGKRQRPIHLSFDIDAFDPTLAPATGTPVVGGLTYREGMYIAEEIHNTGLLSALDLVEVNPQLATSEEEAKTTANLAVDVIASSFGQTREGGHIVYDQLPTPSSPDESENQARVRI
Briefly: in vitro enzyme assay to detect the production of urea directly proportional to the activity of Arginase II. Note: in the data most compounds retested in dose-response had high values. The class given is functional. To be noted: 33.3 µM.

Assay [7] has as its target T3, Proteasome subunit beta (Trypanosoma cruzi) (UniProt O96673).
T3 sequence (whole entry): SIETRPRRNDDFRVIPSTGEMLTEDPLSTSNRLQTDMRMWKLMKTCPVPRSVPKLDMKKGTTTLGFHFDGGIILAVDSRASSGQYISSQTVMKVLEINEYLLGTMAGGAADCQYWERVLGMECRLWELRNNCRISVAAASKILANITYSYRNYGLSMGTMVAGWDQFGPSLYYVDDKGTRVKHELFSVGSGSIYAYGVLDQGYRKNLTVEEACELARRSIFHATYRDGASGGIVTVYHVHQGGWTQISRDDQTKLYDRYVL
Kind of assay: Trypanosoma cruzi proteasome chymotrypsin-like activity (TcProtChymo) assay. Note: in the data most compounds retested in dose-response had high values. The class given is functional. To be noted: 9.37 µM.

The species named for assay [8] is Homo sapiens. Kind of assay: To identify inhibition of the IFN signalling (Jak-Stat) pathway via expression of an eGFP reporter gene under the control of an IFN-stimulated response element (ISRE) containing MxA promoter. It counts as functional. To be noted: 30 µM.
Assay [9] concerns the target T4, Tyrosyl-tRNA synthetase, putative (Trypanosoma cruzi (strain CL Brener)) (UniProt Q4DSP6).
T4 sequence (whole entry): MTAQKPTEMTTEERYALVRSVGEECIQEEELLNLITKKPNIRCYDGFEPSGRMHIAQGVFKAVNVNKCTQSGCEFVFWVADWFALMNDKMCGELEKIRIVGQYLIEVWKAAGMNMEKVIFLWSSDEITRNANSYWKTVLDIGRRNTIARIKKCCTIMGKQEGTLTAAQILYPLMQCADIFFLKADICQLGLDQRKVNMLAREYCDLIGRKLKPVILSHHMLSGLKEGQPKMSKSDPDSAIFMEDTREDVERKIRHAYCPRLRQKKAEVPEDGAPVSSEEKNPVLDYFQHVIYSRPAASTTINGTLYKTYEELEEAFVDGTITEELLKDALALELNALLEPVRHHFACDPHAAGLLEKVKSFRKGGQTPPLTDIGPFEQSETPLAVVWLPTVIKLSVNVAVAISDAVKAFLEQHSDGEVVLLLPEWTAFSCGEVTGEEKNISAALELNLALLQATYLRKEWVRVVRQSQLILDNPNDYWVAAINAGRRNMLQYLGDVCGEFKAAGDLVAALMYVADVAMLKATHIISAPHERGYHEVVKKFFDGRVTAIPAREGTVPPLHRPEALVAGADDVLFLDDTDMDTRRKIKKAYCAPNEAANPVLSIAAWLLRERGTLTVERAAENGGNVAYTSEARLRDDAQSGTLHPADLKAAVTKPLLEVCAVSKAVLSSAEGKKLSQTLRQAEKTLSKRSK
Kind of assay: Trypanosoma cruzi tyrosyl tRNA synthetase (TcYRS) _High Tyrosine SOP. Note: in the data most compounds retested in dose-response had high values. To be noted: 30 µM. It counts as functional.

Assay [10] addresses T4, Tyrosyl-tRNA synthetase, putative (Trypanosoma cruzi (strain CL Brener)). Briefly: Trypanosoma cruzi tyrosyl tRNA synthetase (TcYRS) SOP. It counts as functional. To be noted: 30 µM.
Assay [11] has as its target Chromo domain-containing protein 1 (Saccharomyces cerevisiae (strain ATCC 204508 / S288c) (Baker's yeast)) (UniProt P32657). Kind of assay: ScCHD-1 Enzyme Inhibition Assay. Note: in the data most compounds retested in dose-response had high values. The class given is functional. To be noted: 30 µM.

Sequence of Chromo domain-containing protein 1 (Saccharomyces cerevisiae (strain ATCC 204508 / S288c) (Baker's yeast)) (P32657 whole entry, the tested form may be a part): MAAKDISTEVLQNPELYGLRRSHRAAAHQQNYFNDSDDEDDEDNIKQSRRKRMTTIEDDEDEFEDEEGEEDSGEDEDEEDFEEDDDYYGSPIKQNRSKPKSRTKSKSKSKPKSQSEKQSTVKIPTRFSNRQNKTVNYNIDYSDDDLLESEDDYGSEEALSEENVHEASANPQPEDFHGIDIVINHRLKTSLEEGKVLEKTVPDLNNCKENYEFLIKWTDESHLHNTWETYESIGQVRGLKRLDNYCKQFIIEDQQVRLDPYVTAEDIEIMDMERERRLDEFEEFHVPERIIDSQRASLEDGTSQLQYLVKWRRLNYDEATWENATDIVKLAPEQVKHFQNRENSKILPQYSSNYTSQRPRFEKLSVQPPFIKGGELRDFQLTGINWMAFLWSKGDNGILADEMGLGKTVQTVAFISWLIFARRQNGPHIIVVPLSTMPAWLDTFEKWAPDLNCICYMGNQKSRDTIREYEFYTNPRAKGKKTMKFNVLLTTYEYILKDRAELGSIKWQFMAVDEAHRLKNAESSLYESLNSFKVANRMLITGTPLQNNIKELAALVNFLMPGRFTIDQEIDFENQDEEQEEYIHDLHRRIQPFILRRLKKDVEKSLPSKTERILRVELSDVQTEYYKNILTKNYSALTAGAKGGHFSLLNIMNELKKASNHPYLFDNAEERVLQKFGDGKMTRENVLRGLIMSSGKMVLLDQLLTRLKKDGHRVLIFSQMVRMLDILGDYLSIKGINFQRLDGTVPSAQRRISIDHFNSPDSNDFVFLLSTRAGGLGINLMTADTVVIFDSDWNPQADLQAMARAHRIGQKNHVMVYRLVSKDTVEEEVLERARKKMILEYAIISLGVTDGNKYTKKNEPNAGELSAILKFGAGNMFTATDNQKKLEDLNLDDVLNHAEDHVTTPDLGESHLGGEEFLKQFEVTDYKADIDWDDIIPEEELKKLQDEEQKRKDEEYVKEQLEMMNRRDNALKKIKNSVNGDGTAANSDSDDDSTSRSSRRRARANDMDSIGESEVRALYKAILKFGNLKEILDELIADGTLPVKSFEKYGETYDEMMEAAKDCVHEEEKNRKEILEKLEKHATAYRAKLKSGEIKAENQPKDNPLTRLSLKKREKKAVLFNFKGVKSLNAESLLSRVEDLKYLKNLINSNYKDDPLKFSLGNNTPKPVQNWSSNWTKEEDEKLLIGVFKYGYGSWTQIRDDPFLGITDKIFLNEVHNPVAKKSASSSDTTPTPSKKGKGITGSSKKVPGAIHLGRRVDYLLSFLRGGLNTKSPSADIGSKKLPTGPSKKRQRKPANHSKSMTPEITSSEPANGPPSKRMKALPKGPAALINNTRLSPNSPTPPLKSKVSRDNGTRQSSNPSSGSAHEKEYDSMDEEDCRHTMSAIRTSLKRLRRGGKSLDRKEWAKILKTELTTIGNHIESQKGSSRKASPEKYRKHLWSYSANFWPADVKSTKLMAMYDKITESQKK
Sequence of Sialic acid-binding Ig-like lectin 9 (Homo sapiens) (Q9Y336 whole entry): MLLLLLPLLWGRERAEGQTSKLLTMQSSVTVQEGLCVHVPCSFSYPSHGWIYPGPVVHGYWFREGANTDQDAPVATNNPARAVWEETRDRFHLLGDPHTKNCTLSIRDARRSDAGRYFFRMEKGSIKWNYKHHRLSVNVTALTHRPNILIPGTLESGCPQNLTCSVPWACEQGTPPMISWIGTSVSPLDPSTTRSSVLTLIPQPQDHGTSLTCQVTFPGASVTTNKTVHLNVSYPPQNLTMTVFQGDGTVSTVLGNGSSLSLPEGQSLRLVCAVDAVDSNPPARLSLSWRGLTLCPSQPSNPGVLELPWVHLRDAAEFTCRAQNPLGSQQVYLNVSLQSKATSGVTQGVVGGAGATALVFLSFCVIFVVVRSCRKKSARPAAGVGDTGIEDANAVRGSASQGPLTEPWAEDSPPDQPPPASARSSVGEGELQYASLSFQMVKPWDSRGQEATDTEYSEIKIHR
Sequence of Protein translocase subunit SecA (Escherichia coli (strain K12)) (P10408 whole entry): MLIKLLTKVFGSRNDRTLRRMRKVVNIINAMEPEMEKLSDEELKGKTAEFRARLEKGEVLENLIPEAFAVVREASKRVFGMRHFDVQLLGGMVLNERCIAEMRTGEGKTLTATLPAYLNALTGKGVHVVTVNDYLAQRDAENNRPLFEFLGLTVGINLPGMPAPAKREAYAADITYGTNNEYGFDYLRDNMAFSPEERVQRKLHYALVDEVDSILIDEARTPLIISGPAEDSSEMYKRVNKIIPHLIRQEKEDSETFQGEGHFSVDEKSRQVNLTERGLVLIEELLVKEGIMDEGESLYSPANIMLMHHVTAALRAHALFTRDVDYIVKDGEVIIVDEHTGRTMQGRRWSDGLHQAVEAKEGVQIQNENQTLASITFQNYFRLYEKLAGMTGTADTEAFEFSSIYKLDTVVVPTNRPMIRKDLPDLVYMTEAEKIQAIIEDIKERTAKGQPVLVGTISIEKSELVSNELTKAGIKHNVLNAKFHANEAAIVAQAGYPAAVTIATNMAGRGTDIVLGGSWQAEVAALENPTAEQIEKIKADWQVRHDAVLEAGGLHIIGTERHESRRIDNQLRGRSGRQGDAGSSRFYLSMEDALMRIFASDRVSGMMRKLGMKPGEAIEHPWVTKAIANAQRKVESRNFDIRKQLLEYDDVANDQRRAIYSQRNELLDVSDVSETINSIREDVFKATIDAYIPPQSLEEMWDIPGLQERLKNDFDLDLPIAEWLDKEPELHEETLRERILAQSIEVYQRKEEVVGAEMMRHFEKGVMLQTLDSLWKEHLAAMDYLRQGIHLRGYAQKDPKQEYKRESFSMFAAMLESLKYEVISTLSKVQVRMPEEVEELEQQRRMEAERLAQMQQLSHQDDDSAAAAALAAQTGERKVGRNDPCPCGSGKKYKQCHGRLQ

Consider `COCCN1C(=O)[C@]2(CC[C@@H]3CN(C(=O)NCC(C)C)C[C@@H]32)N=C1C`, for which the Percent Effect in [1] is 1.47%; in assay [2], 5.33%; in assay [3] it was -2.77%; in [4] it was -5%; in assay [5], 5.41%; in [6], -49.3%. Also, the Percent Effect in [7] was 5.3%; in assay [8], -20.3%; in [9], 1.04%; in assay [10], 0%; in assay [11], -4.55%.
Take `Cc1cc(C)n(CC(C)CNC(=O)[C@@H](C)NC(=O)OC(C)(C)C)n1` (stereo partly specified): the Percent Effect in assay [1] is -2.44%; in assay [2], 7.89%; in [3], 3.79%; in assay [4] it was 1.85%; in [5] it was 0.487%; in [6] it was -5.92%. Further, the Percent Effect in assay [7] was 17.7%; in assay [8], -12.5%; in assay [9], 4.25%; in [10], 13%; in assay [11] it was -2.31%.
On to `CC(=O)N1CC[C@H]2OCC[C@@H](C(=O)N3CCCCO3)[C@@H]2C1`, for which the Percent Effect in assay [1] is -2.31%; in assay [2] it was 12%; in [3], -3.03%; in [4], 10.7%; in assay [5], -1.97%; in [6] it was -8.63%. The Percent Effect was 15% in assay [7]; -4.45% in assay [8]; 4.23% in [9]; 12.8% in assay [10]; -7.82% in [11].
In the case of `CN(CCc1ccccc1)Cc1cc(C(=O)N2CCCC2(C)C)no1`, the Percent Effect was 8.96% in [1]; 13.7% in assay [2]; -8.24% in [3]; 6.18% in assay [4]; -2.38% in [5]; -17.6% in [6]. Further, the Percent Effect was 11% in assay [7]; 33.7% in assay [8]; 8.33% in [9]; 11.1% in assay [10]; -0.0446% in assay [11].
Regarding `Cc1cc(C)n(C2CCCN(C(=O)CCNS(C)(=O)=O)C2)n1` (stereo unspecified), the Percent Effect in [1] was 2.69%; in assay [2] it was -6.33%; in [3] it was -12.4%; in [4], -1.59%; in assay [5] it was -0.103%; in assay [6], 7.53%. Further, the Percent Effect in [7] is 8.58%; in [8], 12.6%; in [9] it was 2.08%; in [10], 7.59%; in assay [11] it was -22.7%.
With `COc1cccc(COCC(=O)N2CCC(CC(N)=O)CC2)c1`, the Percent Effect in assay [1] was -3.54%; in [2] it was 7.89%; in assay [3] it was -1.04%; in assay [4], -0.0672%; in assay [5], -6.77%; in assay [6] it was 5.75%. Also, the Percent Effect is 0.334% in [7]; 23.7% in assay [8]; 5.39% in [9]; 12.2% in assay [10]; -3.41% in [11].
Turning to `Cc1cn2nc(N3CCCC3CC(C)(C)C)sc2n1` (stereo unspecified), the Percent Effect in [1] is -5.41%; in assay [2], -1.27%; in assay [3] it was 7.29%; in assay [4], 3.5%; in [5] it was 0.103%; in assay [6], 2.8%. Further, the Percent Effect in assay [7] was 11%; in [8], 15.4%; in assay [9] it was 3.12%; in assay [10], 7.59%; in assay [11], -4.52%.
In the case of `CCS(=O)(=O)N1C[C@H]2C[C@H](C(=O)N(C)C)[C@@H](C1)O2`, the Percent Effect in assay [1] was -1.35%; in assay [2], 8%; in assay [3] it was 9.37%; in [4], 0.653%; in assay [5] it was -5.51%; in assay [6], 3.03%. The Percent Effect is 5.55% in [7]; 5.25% in assay [8]; 4.25% in [9]; 6.41% in assay [10]; -3.75% in [11].
For `O=C1COC2(CCN(Cc3ccccn3)CC2)CN1CC1CC1`, the Percent Effect was 0.889% in [1]; 2.6% in [2]; 17.2% in assay [3]; 2.67% in assay [4]; -4.83% in [5]; -1.94% in assay [6]. The Percent Effect in [7] is -3.13%; in assay [8], 9.22%; in [9] it was 1.06%; in [10], 3.85%; in [11] it was -1.35%.
`O=C(c1ccccc1N1CCOCC1)N1CCCC(n2cccn2)C1` (stereo unspecified): the Percent Effect is -5.13% in [1]; 2.7% in [2]; -10.8% in assay [3]; 3.15% in assay [4]; -1.98% in assay [5]; -0.802% in assay [6]. Moreover, the Percent Effect in assay [7] was 3.06%; in [8], 12.4%; in [9], 5.42%; in [10], 13.6%; in [11], -3.66%.
`COc1cccc(N2CCN(CC(O)c3ccc(C)cc3)CC2)c1` (stereo unspecified): the Percent Effect in assay [1] is -1.61%; in assay [2], 21.1%; in assay [3], -2.12%; in [4] it was -9.96%; in assay [5], 0.292%; in assay [6], 0%. Besides, the Percent Effect stood at 17% in assay [7]; 3.85% in [8]; 5.32% in [9]; 20.8% in assay [10]; 21% in assay [11].

The record behind these values is ChEMBL document CHEMBL3988442, “University of Dundee, Small-Polar-MMV Screening Library” (2021).
